In PubChem BioAssay AID504937 (National Center for Advancing Translational Sciences (NCATS), 2011):
The whole screen tested about 340,000 compounds, of which about 20 (0.006%) were called active. The entries come from a sample that favours actives as a whole. Unmarked numbers belong to inactive results. The call rests on the fitted dose curve; in most records, active means well fitted inhibition curve with a large enough effect; inconclusive means small, poorly fitted or top-dose-only effect; inactive means no such curve, though single readings can be large or run the other way.

target: Sphingomyelin phosphodiesterase (Homo sapiens) (UniProt P17405); assay: Inhibitors of Secretory Acid Sphingomyelinase (S-ASM): qHTS; details: placental ASM, HMU-PC fluorogenic substrate, 60 min; series mostly up to 57.5 µM; activity change, negative = inhibition: at the top concentration
Text: Atherosclerosis is the underlying process for cardiovascular disease and thus is a major contributor to disease burden in the population. […] Thus, selective small molecule inhibitors of S-ASM should block LDL modification and reduce aortic LDL retention and may serve as new agents for the treatment of atherosclerosis. In a collaboration between National Heart, Lung, and Blood Institute and the NCGC a high-throughput amenable screen was developed to identify potent and selective small molecule inhibitors of S-ASM. This enzymatic, fluorescent screen uses an ASM enzyme preparation derived from human placenta and was tested against the NIH Molecular Libraries Small Molecule Repository (MLSMR). NIH Chemical Genomics Center [NCGC] NIH Molecular Libraries Probe Centers Network [MLPCN] MLPCN Grant: MH093173-01 Assay Submitter (PI): Alan Remaley, National Heart, Lung, and Blood Institute and Wei Zhen, NIH Chemical Genomics Center
Two microliters of ASM enzyme (1:150 dilution from stock) are dispensed in 1536-well plate. 23 nL of compound and control are pinned into assay plate using the Kalypsys pintool. The plates are then incubated for 10 minutes at ambient room temperature. Then, 2 uL of the flurogenic substrate, HMU-PC0, (9 uM final) are added to the plate. An incubation for 60 minutes takes place at 37 masculineC. After that, 4 uL of stop solution is added to raise the pH to 10 to end the kinetic reaction. Plate is read on ViewLux, with detection set at Ex = 386 (10) nm and Em = 447 (10) nm.
Potency means the concentration at half of the fitted maximal effect.

Sequence of Sphingomyelin phosphodiesterase (Homo sapiens) (P17405 47-631 limits assumed): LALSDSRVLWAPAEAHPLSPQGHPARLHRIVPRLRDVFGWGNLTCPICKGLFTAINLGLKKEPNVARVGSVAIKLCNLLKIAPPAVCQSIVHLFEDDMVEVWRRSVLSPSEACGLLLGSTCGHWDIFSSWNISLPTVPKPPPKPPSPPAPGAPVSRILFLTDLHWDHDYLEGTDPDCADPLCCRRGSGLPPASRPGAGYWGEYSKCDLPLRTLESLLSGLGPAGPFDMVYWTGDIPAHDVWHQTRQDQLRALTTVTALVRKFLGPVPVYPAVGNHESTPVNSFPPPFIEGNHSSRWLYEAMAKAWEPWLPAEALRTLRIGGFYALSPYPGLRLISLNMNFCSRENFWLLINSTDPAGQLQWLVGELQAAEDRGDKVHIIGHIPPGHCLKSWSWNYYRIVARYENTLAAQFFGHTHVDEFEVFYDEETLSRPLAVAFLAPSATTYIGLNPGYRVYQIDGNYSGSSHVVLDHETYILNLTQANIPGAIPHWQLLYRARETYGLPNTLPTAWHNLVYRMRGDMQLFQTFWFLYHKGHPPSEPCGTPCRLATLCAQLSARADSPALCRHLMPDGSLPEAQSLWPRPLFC

Compound | activity change, negative = inhibition [%] | Potency
N=C1C(=O)OCC1c1ccccc1NC(=O)CN1CCCCC1 (configuration not stated) | 6.54 | 
CN(c1ccc2nc3ccccc3c(=O)n2n1)C1CCCCC1 | 2.94 | 
COc1ccc2c(C)c(CCC(=O)NC3CC3)c(=O)oc2c1C | -0.686 | 
CSCCC(NC(=O)c1ccccc1)C(=O)N1CCN(Cc2ccc(Cl)cc2)CC1 (configuration not stated) | -1.3 | 
Cc1cccc(OC(C)C(=O)N2CCc3ccccc3C2)c1 (configuration not stated) | 4.94 | 
Cc1cccc(NC(=S)N(CCN(C)C)C(C)c2ccco2)c1 (configuration not stated) | 3.18 | 
NS(=O)(=O)c1ccc(NC(=S)NNC(=O)c2cccs2)cc1 | 1.24 | 
COc1ccccc1CCNC(=O)CSc1nnc2ccc(-c3cccnc3)nn12 | -1.74 | 
COc1ccccc1NC(=O)CCC(=O)N1CC(C)Oc2ccc(C)cc21 (configuration not stated) | 4.08 | 
COc1cc(/C=C2\SC(=S)N(Nc3ncc(C(F)(F)F)cc3Cl)C2=O)cc(OC)c1OC |  | 28.2 µM (active)
Cc1ccc(C(=O)NCC(=O)NCc2cc(=O)n(C)c(=O)n2C)cc1 | 0.0892 | 
O=C(CNc1cccc(S(=O)(=O)N2CCCCC2)c1)Nc1ccccc1F | 21.8 | 
COc1cccc(CNC(=O)CCN2C(=S)NC(C)(C)CC2C)c1 (configuration not stated) | -1.55 | 
CC1CCCCC1NC(=O)CCS(=O)(=O)c1cccc2nonc12 (configuration not stated) | -1.19 | 
O=[N+]([O-])c1ccc(S(=O)(=O)Nc2cccc(-c3ccc(N4CCCC4)nn3)c2)cc1 | -3.91 | 
O=C(Nc1ccc([N+](=O)[O-])cc1)C1CC12CCC2 (configuration not stated) | 0.622 | 
CCOc1ncccc1C(=O)OCC(=O)Nc1cccc(S(=O)(=O)N2CCCCCC2)c1 | -0.366 | 
Cc1cc(C)cc(NC(=O)N(C)Cc2ccccc2)c1 | -5.09 | 
CC1CN(S(=O)(=O)c2ccccc2)C(C)CN1S(=O)(=O)c1ccccc1 (configuration not stated) | 0.844 | 
CCOc1ccc(N2C(=O)Nc3ccccc3C2(O)C(=O)NCc2ccco2)cc1 (configuration not stated) | 0.0783 | 
COc1cccc(N2CCN(C(=O)Nc3ccc4c(c3)NC(=O)CO4)CC2)c1 | -2.58 | 
Cc1ccc(S(=O)(=O)NC(=O)c2cccc(C)c2)cc1 | 2.72 | 
COCCNC(=O)CSc1nc2sccc2c(=O)n1-c1ccccc1 | 7.71 | 
COC(=O)c1c(C)oc(C)c1S(=O)(=O)NCc1ccc(Cl)cc1 | 0.138 | 
O=C(NCCCN1CCCC1=O)c1cccc(S(=O)(=O)NCc2ccccc2)c1 | -0.664 | 
Cn1nc(C(F)(F)F)c2cc(NC(=O)OCC(C)(C)C)sc21 | -4.28 | 

Compound | activity change, negative = inhibition [%] | Potency
COC(=O)c1c(C(=O)OC)c2n(c1C)CCS2 | 2.14 | 
COc1ccc(Nc2ncc(C(=O)N3CCN(c4ccccc4OC)CC3)c3ccccc23)cc1 | -5.7 | 
COc1ccc(CN2CCOC2=O)cc1OC | -0.898 | 
O=C1CC[C@@H]2CC3(C[C@@H]4CCN1[C@H]24)Nc1cc([N+](=O)[O-])ccc1NC3=NC1CCCCC1 (some centres not stated) | -13.9 | 
CCC(CC)C(=O)Nc1ccc(S(=O)(=O)Nc2nccs2)cc1 | 3.8 | 
O=C(NCC(=O)N(CC1CCCO1)C(C(=O)NC1CCCCC1)c1ccccc1)c1ccco1 (configuration not stated) | -1.66 | 
Cn1c(=O)n(C)c(=O)n(CC(=O)N2CCCCC2)c1=O | -0.0512 | 
CC(=O)C1=C(C)NC2=C(C(=O)CC(C)(C)C2)C1C (configuration not stated) | 36.1 | 
CSc1nnc(-c2ccc(C(F)(F)F)cn2)o1 | -0.446 | 
CS(=O)(=O)N(Cc1ccccc1Cl)c1ccc(C(=O)NCc2cccnc2)cc1 | -2.15 | 
COc1ccc(CNC(=O)CN(C(=O)c2csnn2)c2cnc3ccccc3c2)cc1 | 21.4 | 
Cc1ccc(S(=O)(=O)NC(C)C(=O)NCc2ccc(Cl)cc2)cc1 (configuration not stated) | 0.606 | 
CSCCC(=O)N1CCCC(CNC(=O)c2ccccc2Cl)C1 (configuration not stated) | 7.66 | 
CC(C)Cn1c(SCC(=O)Nc2ccc(Cl)cc2F)nc(O)cc1=O | -4.26 | 
COc1nc(OC)nc(N(C)CCO)n1 | 4.61 | 
COc1cc(OC)cc(C(=O)NCCSCc2ccc(Cl)cc2)c1 | 0.434 | 
COC(=O)C1=C(C(=O)OC)C2(OC1c1ccc(Br)cc1)C(=O)c1ccccc1C2=O (configuration not stated) | -0.0969 | 
CCOC(=O)C1=CN(Cc2ccc(Br)cc2)S(=O)(=O)N(C)C1C (configuration not stated) | -9.71 | 
Cc1c(NC(=O)CN(C)CC(=O)Nc2ccc(F)c(F)c2F)c(=O)n(-c2ccccc2)n1C | 0.31 | 
CC[C@@]12C(=O)N(c3ccccc3)C(=O)N1[C@H](c1ccc(Br)cc1)[C@@H]1C(=O)N(C(C)(C)C)C(=O)[C@@H]12 | -4.51 | 
Cc1c(C)c2c(OCC(=O)N[C@@H](C(=O)O)c3ccccc3)cc3c(c2oc1=O)CCC(C)(C)O3 | 70.3 | 
O=C(CSc1nc2[nH]c(=O)[nH]c(=O)c2s1)Nc1cccc(F)c1 | -2.4 | 
CCOC(=O)c1c(C2CC2)csc1NC(=O)CSCc1c(C)noc1C | -10.2 | 
Cc1ccc2c(c1)nnc1nnc(SCC(=O)O)n12 | 2.22 | 
CCOc1ccc(C(=O)N(Cc2ccc(N(C)C)cc2)C2CCS(=O)(=O)C2)cc1 (configuration not stated) | -3.39 | 
COc1ccc(NC(=S)N2N=CCC2c2ccccc2)cc1 (configuration not stated) | -2.8 | 

Compound | activity change, negative = inhibition [%] | Potency
CC(C)CN(C(=O)c1cccc(S(=O)(=O)N2CCCCC2)c1)C1CCS(=O)(=O)C1 (configuration not stated) | 1.29 | 
O=S(=O)(c1ccc(F)cc1)N1CCN(C(=S)NCc2ccco2)CC1 | 0.335 | 
CS(=O)(=O)N1CCN(CC(=O)NC2CCCC2)CC1 | -0.357 | 
COC(=O)c1sccc1-n1cccc1C(=O)C(=O)N1CCCCC1 | -6.14 | 
Cc1cc(C)nc(SC2CCCCC2NS(=O)(=O)c2ccc(Cl)cc2)n1 (configuration not stated) | -1.81 | 
COCC(=O)N(C)[C@H]1C[C@H]2c3cc(Oc4ccccc4C)ccc3CCN2C(=O)[C@H]1[C@H](C)O | 6.99 | 
Cc1ccc(S(=O)(=O)Nc2ccccc2CNc2c(C)n(C)n(-c3ccccc3)c2=O)cc1 | -0.0525 | 
COc1ccc(C2/C=C\CN(CC(C)C)CC(=O)N2Cc2ccc(F)cc2)cc1 (configuration not stated) | -2.65 | 
COC(=O)c1cccc(C(=O)N2CCC(CCC(=O)NCc3ccc(F)cc3)CC2)c1 | 3.52 | 
CCOc1ccc(-c2nc(C)sc2CC(=O)O)cc1 | -0.38 | 
CC(=O)N1c2ccc(S(=O)(=O)N(C)CC(=O)N(C)Cc3ccccc3)cc2CC1C (configuration not stated) | -1.44 | 
Brc1c(CSc2nncc3ccccc23)nc2ccccn12 | 1.36 | 
COc1cccc(C(=O)CC(=O)C(=O)Nc2ccc([N+](=O)[O-])cc2C)c1 | -7.33 | 
COc1cc2c(cc1OC)C(Cc1cc(OC)c(OC)cc1[N+](=O)[O-])=NCC2 | -9.32 | 
COc1ccc2c(c1)C(NS(=O)(=O)OCC(Cl)(Cl)Cl)CCC2 (configuration not stated) | -5.56 | 
Cc1nn(Cc2ccc(C(=O)N3N=C(C(F)F)CC3(O)C(F)F)cc2)c(C)c1[N+](=O)[O-] (configuration not stated) | -1.95 | 
O=C(N/N=C/c1cccc2cccnc12)[C@H]1C[C@@H]1c1ccccc1 | -2.45 | 
COc1ccc(Cc2nnc(SCC(=O)N(c3ccccc3)C(C)C)n(N)c2=O)cc1 | -1.08 | 
CCCCCCNCCn1cnc2c(N)ncnc21 | 3.85 | 
O=C(NNS(=O)(=O)c1ccc(F)cc1)C1CCCCC1 | -0.201 | 
CCCn1c(C)cc(C(=O)COC(=O)c2c(C)nn(-c3ccccc3)c2C)c1C | -4.51 | 
O=S1(=O)CCN2C(=N1)SC1=C2CCN(Cc2ccccc2)C1 | 1.51 | 
COc1ccc(C(=O)N(C)CC(O)c2ccccc2)cc1OC1CCN(C(C)=O)CC1 (configuration not stated) | 5.69 | 
CC1(C)CC(=O)C=C(NCCN2CCNCC2)C1 | 3.44 | 
CC(=O)Nc1nc2c(s1)C(=O)NCC(C)(C)C2 | -2.53 | 
Cc1cccc(NC(=S)NCCc2ccc(F)cc2)c1C | 0.269 | 

Compound | activity change, negative = inhibition [%] | Potency
CCOC(=O)C1CCN(C(=O)C2CCN(S(=O)(=O)CC)CC2)CC1 | 1.4 | 
O=S(=O)(c1ccccc1)N1CCC(c2ccccc2)CC1 | 0.311 | 
O=C1c2ccccc2C2=Nc3ccccc3SC(c3ccccc3F)C12 (configuration not stated) | -27.7 | 
Cc1[nH]c2ccccc2c1SCC(=O)Nc1nccs1 | -2.52 | 
S=c1[nH]nc(Nc2ccccc2)s1 | -1.24 | 
CCCn1nnc(NC(=O)COc2ccc(CC)cc2)n1 | 3.31 | 
CC1CCN(c2ccc(S(=O)(=O)Nc3cc(C(=O)O)cc(C(=O)O)c3)cc2[N+](=O)[O-])CC1 | 10.1 | 
COCCn1c(SCC(=O)Nc2nc(C)cs2)nnc1C(C)C | 3.44 | 
CC(C)(C)C(=O)Nc1c(Br)c(C2CC2)nn1-c1ccccc1 | -0.807 | 
CCOC(=O)C(CC)Sc1ncnc2c1nnn2-c1ccc(F)cc1 (configuration not stated) | 1.72 | 
COc1ccc(NC(=O)NN2CCN(C)CC2)c(OC)c1 | -3.22 | 
Nc1ccccc1C(=O)NC1CCCCNC1=O (configuration not stated) | 13.5 | 
Cc1cc(C)n(-c2nnc(C)n2NC(=O)c2cccc(Cl)c2)n1 | 2.43 | 
O=C1COc2c1ccc(O)c2O | 3.65 | 
COCc1c(C(=O)N/N=C(\C)c2ccncc2)nnn1-c1nonc1N | 2.13 | 
CC(=O)OCC1(O)CC23CCC4c5ccoc5CCC4(C)C2CCC1C3 (configuration not stated) | -4.39 | 
COC(=O)c1ccccc1NC(=O)CSc1nc2c(c(=O)[nH]1)CCC2 | -0.0256 | 
CCN(CC(=O)NCc1cccs1)C(=O)/C=C/c1ccc(C)cc1 | -0.0187 | 
CC1C(=O)N2CCCc3cc(S(=O)(=O)NCc4ccc(F)cc4)cc1c32 (configuration not stated) | 2.3 | 
Cc1ccc(S(=O)(=O)N2CCC(C(=O)OCC(=O)N3CC(=O)Nc4ccccc43)CC2)cc1 | 2.96 | 
Cc1ccc(N(C(=O)CNC(=O)c2ccco2)C(C(=O)NC2CCCC2)c2ccncc2)cc1 (configuration not stated) | -4.07 | 
Cc1ccc(N(C(=O)c2snc(C(N)=O)c2N)C(C(=O)NCC2CCCO2)c2c[nH]c3ccccc23)cc1 (configuration not stated) | 107 | 
CS(=O)(=O)N1CCc2cc(C(=O)Nc3ccccc3Br)ccc21 | -1.09 | 
CC(=O)c1cccc(NC(=O)C2CCCN(S(=O)(=O)c3cccc4nonc34)C2)c1 (configuration not stated) | 5.69 | 
